CYP2C19 activ: human CYP2C19 activators, primary screen, biochemical, luminescence; Cytochrome P450 2C19 (Homo sapiens), P33261; recombinant CYP2C19, luciferin-H EGE luminescence; active compounds read high; 0 = fully inhibited enzyme, 1 = untreated enzyme; activation factor at 5 µM; 96,000 tested, under 10 active; AID 1025, 2008;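 active = activation factor of at least 2 at 5 µM in the primary screen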
CYP2C9 activ: human CYP2C9 activators, primary screen, biochemical, luminescence; Cytochrome P450 2C9 (Homo sapiens), P11712; recombinant CYP2C9, luciferin-H conversion; active compounds read high; factor 1 = untreated enzyme, 0 = blocked; activation factor at 5 µM; 96,000 compounds, 1.4% hits; AID 1024, 2008;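 active = activation factor of 2 or more for CYP2C9 at a 5 µM dose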
CYP2C19 inh: blockers of cytochrome P450 2C19 activity – biochemical, luminescence, ADME assay, primary screen; inhibition, % at 5 µM; AID 778, 2007; 96,000 compounds, 21% hits; CYP2C19 Supersomes, luciferin-H EGE luminescence, 30 min; P33261;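 active = CYP2C19 inhibition above a set limit at 5 µM in the primary screen, cut at about 50% in these data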
PLAP act: PLAP enzyme activators, biochemical, luminescence, HTS; Alkaline phosphatase, placental type (Homo sapiens), P05187; purified PLAP enzyme, luminescent substrate read-out; active compounds read high; activation fold at 20 µM; 96,000 compounds, 1.2% hits; in the data active = activation fold above about 2
Target sequence (P05187 whole entry, looked up): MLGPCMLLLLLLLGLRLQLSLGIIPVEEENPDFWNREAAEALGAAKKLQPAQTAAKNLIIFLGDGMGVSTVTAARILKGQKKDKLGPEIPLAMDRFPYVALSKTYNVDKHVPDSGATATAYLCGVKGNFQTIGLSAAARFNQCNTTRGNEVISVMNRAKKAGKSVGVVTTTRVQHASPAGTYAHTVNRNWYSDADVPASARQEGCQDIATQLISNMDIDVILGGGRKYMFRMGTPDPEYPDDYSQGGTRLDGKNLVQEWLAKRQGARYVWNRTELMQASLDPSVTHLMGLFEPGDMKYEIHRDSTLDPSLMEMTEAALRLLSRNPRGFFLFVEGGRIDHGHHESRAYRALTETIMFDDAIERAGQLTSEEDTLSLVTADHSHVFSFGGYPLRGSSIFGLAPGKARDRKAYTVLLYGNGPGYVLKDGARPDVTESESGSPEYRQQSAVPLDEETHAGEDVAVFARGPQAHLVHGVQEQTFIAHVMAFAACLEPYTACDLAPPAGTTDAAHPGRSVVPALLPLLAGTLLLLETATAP
CYP2C9 inhib: blockers of cytochrome P450 2C9 activity – biochemical, luminescence, ADME assay, primary screen | P11712 | CYP2C9 Supersomes, luciferin-H conversion | inhibition, % at 5 µM | 96,000 compounds, 20% hits | AID 777, 2007;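 active = blocking of liver enzyme CYP2C9 beyond about 50% at 5 µM, limit read from the data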
Each line names hits and unclear results; the compound was inactive in the other large screens. An excerpt weighted towards active compounds, which were near 31% of everything screened.

CCc1cc([N+](=O)[O-])cc(CC)c1N	CYP2C19 inh 55.2
CCOC(=O)c1c(C)[nH]c(C)c1C(=O)COC(=O)CCOc1ccccc1OC	CYP2C19 inh 77, CYP2C9 inhib 83
O=C(COc1ccc(Cl)cc1)NC1CCSC1=O (stereo not drawn)	CYP2C19 inh 65
CC1(C)Cc2ccccc2-c2nnc(SCC(=O)N3CCN(c4ccccc4)CC3)n21	CYP2C19 inh 80, CYP2C9 inhib 62
CCC(C)C(NC(=O)[C@@H](NC(=O)c1ccccc1F)C(C)C)C(=O)OC (stereo partly drawn)	none
CCNC(=O)C(C)Sc1ccc(Cl)cc1 (stereo not drawn)	none
C=CCOCC(O)CS(=O)(=O)Cc1ccc(Cl)cc1 (stereo not drawn)	CYP2C19 inh 74
O=C(CSCc1ccccc1Cl)NNC(=S)Nc1ccccc1	CYP2C19 inh 86, CYP2C9 inhib 75
COc1cc(C(c2nnnn2C(C)(C)C)N2CCN(C)CC2)cc(OC)c1OC (stereo not drawn)	none
CCCc1cc(C(=O)NCc2cccnc2)no1	CYP2C19 inh 59
CC1CCc2nn(CC(=O)N3CCc4ccccc43)cc2C1 (stereo not drawn)	none
O=C(NCCN1CCOCC1)c1cc2sccc2n1Cc1ccc(Cl)cc1	CYP2C19 inh 70, CYP2C9 inhib 69
COc1ccc(OCC(=O)NNC(=O)c2cccs2)cc1	none
CCOC(=O)c1[nH]c(C)c(CCC(=O)OC)c1C	none
Cc1c(C)n(C(=O)CSc2nncn2C)c2ccccc12	CYP2C9 activ 2.2
Cc1cc(S(=O)(=O)N(Cc2ccc(C(C)C)cc2)CC2CCCO2)ccc1-n1cnnn1 (stereo not drawn)	CYP2C9 inhib 52.6
O=C(CCCOc1ccccc1)N1CCN(c2ccccn2)CC1	CYP2C19 inh 80, CYP2C9 inhib 69
CCOC(=O)C(C)Sc1nc(-c2cccs2)ccc1C#N (stereo not drawn)	CYP2C19 inh 91, CYP2C9 inhib 96
O=C(CN1CCC(NC(=O)c2cccc(F)c2)CC1)NCc1ccccc1F	none
CCO/C(C)=N/n1c2nc3ccccc3nc2c2c(=O)n(CC(C)C)c(C)nc21	none
C=CCn1c(NCc2ccccc2)nc2ccccc21	none
CC1CCCC(NC(=O)COC(=O)Cc2ccsc2)C1C (stereo not drawn)	CYP2C19 inh 64.4
COC(=O)[C@H](Cc1ccccc1)NC(=O)NCCC1=CCCCC1	CYP2C19 inh 69.2, CYP2C9 inhib 62.5
CC12CCC(c3c(CO)nn(-c4ccccc4)c31)C2(C)C (stereo not drawn)	CYP2C19 inh 59
COc1ccc(Cn2c(N)c(C#N)c3nc4ccccc4nc32)cc1OC	CYP2C19 inh 90, CYP2C9 inhib 67
CCOC(=O)c1ccc(COC(=O)c2ccc3c(c2)-c2ccccc2C3=O)cc1	none
COc1ccccc1NC(=O)N(CCCN1CCOCC1)Cc1cc2cc3c(cc2[nH]c1=O)OCO3	none
CCn1cc(C(=O)NCc2ccco2)c(=O)c2cc(S(=O)(=O)N3CC(C)CC(C)C3)ccc21 (stereo not drawn)	CYP2C9 inhib 58
O=C(c1c(F)cccc1F)N(Cc1ccccn1)C1CCCC1	none
O=C1c2ccccc2C(=O)N1CCCc1nc(-c2ccccn2)no1	none
COc1ccc(NC(=O)c2cnc(C)cn2)cc1-n1cnnn1	none
Cc1ccc(C(=O)NC=C(Cl)Cl)cc1	none
O=C(O)C(Oc1ccc2c3c(c(=O)oc2c1)CCC3)c1ccccc1 (stereo not drawn)	none
CCN(CC)CCNC(=O)c1ccc2c(=O)n(CCc3ccccc3)c(=O)[nH]c2c1	none
CC(C)C(=O)N1CCN(c2nc(-c3ccccc3)c3c(c2C#N)CCCC3)CC1	CYP2C19 inh 98, CYP2C9 inhib 94
O=C(c1ccc(S(=O)(=O)N2CCC(c3nc4ccccc4s3)CC2)cc1)N1CCOCC1	none
CCOC(=O)N1CCC(N2C(=O)c3ccccc3C2Nc2ccc3c(C)cc(=O)oc3c2)CC1 (stereo not drawn)	CYP2C9 inhib 81
CN(CC(=O)NCCN1CCN(c2ccccc2)CC1)S(=O)(=O)c1ccc2c(c1)CCC(=O)N2	none
O=C(c1ccccc1)N1CCCCC(S(=O)(=O)c2ccccc2)C1=O (stereo not drawn)	none
COc1cc2c(cc1OC)CN(C(=O)CC1CC3CCC1C3)CC2 (stereo not drawn)	none
COC(=O)c1ccc(NC(=O)CN2CCN(c3cccc(Cl)c3)CC2)cc1	CYP2C19 inh 61.0, CYP2C9 inhib 76.1
O=C(Nc1ccc2c(c1)OCO2)c1noc2c1CCCCC2	CYP2C9 inhib 88.7
Cc1ccc(C)c(S(=O)(=O)NCCOc2nc(NC(C)C)nc(NC(C)C)n2)c1	CYP2C19 inh 78, CYP2C9 inhib 59
COC(=O)Cn1c(CN2CCC(Cc3ccccc3)CC2)nc2c1c(=O)n(C)c(=O)n2C	none
COc1cccc2[nH]c3c(N4CCCCC4)ncnc3c12	none
COC(=O)C(NNc1ccccc1)(NC(=O)c1cccc(F)c1)C(F)(F)F (stereo not drawn)	CYP2C19 inh 83, CYP2C9 inhib 84
C=CCn1c(Cc2nc3ccccc3[nH]2)n[nH]c1=S	CYP2C19 inh 76, PLAP act 2
Cc1ccc2cc(CN(CCN3CCCC3)C(=O)Nc3ccc(F)cc3)c(=O)[nH]c2c1C	none
CCn1ccc(C(=O)Oc2ccc(C(C)C)cc2)n1	none
COC(=O)c1ccc(NC(=O)c2cc3sccc3n2C)cc1	none
CCC1SC2=NC(C)=C(C(=O)OC)C(c3ccc(C(=O)OC)cc3)N2C1=O (stereo not drawn)	CYP2C19 inh 92.8
CSc1ccc(NC(=O)CC(C)=O)cc1	none
Cc1occc1-c1nnc(SCC(=O)Nc2ccc3c(c2)OCO3)n1CC1CCCO1 (stereo not drawn)	CYP2C9 inhib 60
CCN(CC(O)Cn1c2ccccc2c2ccccc21)S(=O)(=O)c1ccc(F)cc1 (stereo not drawn)	CYP2C19 inh 100, CYP2C9 inhib 97
O=S(=O)(NC1CCCCCCC1)c1cccs1	CYP2C19 inh 54
Cc1ccc(C2C(C#N)=C(N)SC(N)=C2C#N)cc1	none
Cc1ccc2cc(C(c3nnnn3C3CCCC3)N(Cc3cccnc3)Cc3ccco3)c(=O)[nH]c2c1 (stereo not drawn)	CYP2C19 inh 92, CYP2C9 inhib 74
Brc1cccc(C2CC(c3ccccc3)n3nnnc3N2)c1 (stereo not drawn)	CYP2C19 inh 78, CYP2C9 inhib 80
Clc1ccccc1C1SCC2Nc3ccccc3CN21 (stereo not drawn)	CYP2C19 inh 87, CYP2C9 inhib 53
CC1=CC(=NOC(=O)c2cccc([N+](=O)[O-])c2)C=C(C)C1=O	none
CCc1ccc2[nH]c(=O)c(CN(CCN3CCOCC3)C(=O)Nc3ccccc3F)cc2c1	CYP2C9 inhib 52
COc1ccccc1OCCNC(=O)c1cccs1	CYP2C19 inh 92, CYP2C9 inhib 52
Cc1ccc(SCc2nc(-c3ccncc3)no2)cc1	CYP2C19 inh 98.7, CYP2C9 inhib 90.7
